Results reported in ChEMBL document CHEMBL3988442, “University of Dundee, Small-Polar-MMV Screening Library” (2021).
In all, about 69,000 compounds went through this assay and about 950 (1.4%) showed an effect of 50% or more. The entries come from a sample that favours strong results as a whole.

Test system: Mycobacterium tuberculosis
Assay: Cornell M. t heat shock assay; note: in the data most compounds retested in dose-response had high values
Assay type: functional, organism-based
Parameters: dose or concentration left out as unconfirmed

SMILES | Percent Effect [%]
CCOCCNC1(c2ccc(Cl)cc2)CCOCC1 | 12.33
Cc1ccc(CN2CC(O)CN(C(=O)OCC(C)C)CC2=O)cc1 (stereo unspecified) | 52.29
O=S(=O)(CCc1ccccc1)Cc1nc(C2CC2)no1 | 59.77
O=c1[nH]c2ccccc2cc1CN(Cc1ccccn1)CC1CCCO1 (stereo unspecified) | 51.43
COc1ccc(CN2CC[C@H]3O[C@@H](C(=O)NCC4CC4)CC[C@H]32)cc1.O=C(O)C(F)(F)F | -25.68
O=C(O)C(F)(F)F.O=C(c1cscn1)N1CCC2(CCN(Cc3cccs3)CC2)C1 | 3.711
CCc1nc(C)cc(N2CCN(C(=O)[C@@H]3C[C@@H]4C=C[C@H]3C4)CC2)n1 | -1.962
CCCC(NC(=O)c1ccccn1)c1nnc2ccccn12 (stereo unspecified) | -4.17
CO[C@@H]1CCN(S(=O)(=O)c2cccnc2)[C@@H]2CN(CC3CC3)C[C@@H]21.O=C(O)C(F)(F)F.O=C(O)C(F)(F)F | -1.199
N#Cc1cccc(CN2Cc3nccn3CC(COCC3CC3)C2)c1.O=C(O)C(F)(F)F (stereo unspecified) | -23.01
O=C(C1CCC1)N1CCC(=O)N(C2CC2)Cc2cc(F)ccc21 | 39.59
COc1cccc(CN2CC(O)CN(S(C)(=O)=O)CC2=O)c1OC (stereo unspecified) | 29.18
CS(=O)(=O)N1CCc2ccc(=O)n(CCN3CCCC3)c2CC1.O=C(O)C(F)(F)F | 21.99
CCc1n[nH]c(C(=O)NCCn2ccc(C)n2)c1C | -5.809
CC(C)Cc1cc(CN2C[C@H]3CC[C@@H]2CN(Cc2cscn2)C3)n[nH]1 | 107.7
CN1C(=O)[C@H](OC(N)=O)[C@@H](C(=O)Nc2ccccc2)C12CCNCC2 | 31.45
Cl.N#Cc1cccnc1OC1CCNCC1 | -9.035
COCC1CN(C(=O)Cc2cccs2)Cc2nnn(CC3CC3)c21 (stereo unspecified) | -31.31
COc1ccccc1CNC(Cc1cccs1)c1nc(C)c(C)s1.Cl (stereo unspecified) | 6.532
CN(C)[C@@H]1CN(Cc2ccc(O)cc2)C[C@H]1c1cn(C)c2ccccc12.Cl | 10.72
Cc1noc(C)c1CN1C[C@H]2CN(Cc3cccc(F)c3)C[C@H]2C1.O=C(O)C(F)(F)F.O=C(O)C(F)(F)F | 1.076
CC(C)Nc1ncnc2c1CCN(C(=O)[C@H]1CCCO1)CC2 | -13.05
O=C(O)C(F)(F)F.O=C(O)C(F)(F)F.c1cnn(Cc2nnc3n2CCCN(Cc2ccsc2)C3)c1 | -42.35

SMILES | Percent Effect [%]
O=C(CC1CCCO1)NCCCC(=O)Nc1ccc(Cl)cc1 (stereo unspecified) | 63.53
CS(=O)(=O)N1C[C@@H]2CC[C@H](C1)N(Cc1ccsc1)C2 | 18.67
CS(=O)(=O)c1ccc(C(=O)N2CCCC(n3ccnc3)C2)cc1 (stereo unspecified) | 8.305
Cc1cnc(NS(=O)(=O)c2cccc(C#N)c2)s1 | -32.7
Cc1nc(COCC2CN(C(N)=O)Cc3nccn3C2)cs1.O=C(O)C(F)(F)F (stereo unspecified) | -0.7889
CS(=O)(=O)N1C[C@H]2CC[C@@H]1CN(Cc1ccncc1)C2 | -0.4425
COc1coc(C(=O)Nc2nc(C)cs2)cc1=O | 66.21
O=C(O)C(F)(F)F.O=S(=O)(C1CC1)N1CCCn2cnc(COc3cccnc3)c2C1 | 9.967
Cc1occc1C(=O)NCC(=O)NCCOc1ccc2c(c1)CCC2 | 50.55
O=C(CS(=O)(=O)c1ccc(Cl)cc1)NC1CCCc2ccccc21 (stereo unspecified) | 17.58
CCN1CCOCC2(CCCN(C(=O)c3ccncc3F)C2)C1.O=C(O)C(F)(F)F (stereo unspecified) | -0.7478
CCc1cc(=O)n(CC(=O)NCC2CCCO2)c(-c2cccc(F)c2)n1 (stereo unspecified) | 19.5
CC(C)(C#N)C(=O)Nc1nccn1Cc1ccc(Br)cc1 | 102.4
CN1C(=O)CC(c2ccccc2)C12CCN(CC1CC1)CC2.O=C(O)C(F)(F)F (stereo unspecified) | 1.497
Cl.O=C(O)CN1CCC(C(F)(F)F)CC1 | 11.41
CCC(C)NC(=O)CS(=O)(=O)Cc1ccccc1Cl (stereo unspecified) | -5.393
Cc1cc(C)nc(N2CCCC(c3cccc(-n4ccnc4)n3)C2)n1 (stereo unspecified) | 68.58
CSc1ccc(-c2cc(CN)nc3ccnn23)cc1.Cl | 4.059
Cc1cnn(CC(C)NCc2nc(-c3ccsc3)oc2C)c1 (stereo unspecified) | 59.87
CC(C)(O)CN1CC(C)(C)CN(C(=O)CCc2ccccc2)CC1=O | 52.03
CC(=O)NCCNc1nc(-c2ccccn2)nc2c1c(C)nn2C | -12.81
CN(C(=O)NCc1nccn1Cc1ccccc1)C1CC1 | -34.67
O=c1[nH]c(-c2ccccc2)nc2c1CCN(S(=O)(=O)N1CCCC1)C2 | 5.135

SMILES | Percent Effect [%]
CS(=O)(=O)N1CCCC1c1cccc(Cc2ccccc2F)n1 (stereo unspecified) | -7.758
COc1cc(Oc2ncccc2C(F)(F)F)ccc1CN1CCCC1 | 53
O=C(c1ccsc1)N1CC[C@H]2C[C@@H](c3nnc(C4CC4)o3)O[C@@H]2C1 | 26.95
COCC(=O)NCc1cc(=O)n2c(n1)CN(CC1CCOC1)CCC2.O=C(O)C(F)(F)F (stereo unspecified) | -14.54
Cc1nc(CN2CCCN(C(=O)COCC3CC3)CC2)cs1 | 36.12
COc1ccc(CN2CCn3cccc3C2C)cc1F (stereo unspecified) | 13.47
Cl.O=c1c2sccc2nc2n1CCN(Cc1cc(F)ccc1F)CC2 | 0.6259
CC(C)Nc1cccc(CC2CCN(C)C2)n1.O=CO (stereo unspecified) | 4.45
O=C(O)Cn1ccc(=O)c2cc(Cl)ccc21 | 63.91
COCCC(=O)NC1CCN(CC2(c3cccc(F)c3)CCCC2)CC1.Cl | 23.79
Cl.O=C(N[C@@H]1CN[C@H]2CCCO[C@H]21)c1cnccn1 | -42.37
Cc1ccc(CN(CCN(C)C)Cc2ncc[nH]2)s1 | -11.95
COCC1c2c(cnn2C)CCN1Cc1cccc(C)c1.O=C(O)C(F)(F)F.O=C(O)C(F)(F)F (stereo unspecified) | -46.03
CCN(CC)c1nc(Nc2cccc(C(=O)O)c2)nc2ccccc12 | -2.465
Cc1ccccc1C(=O)N1C[C@@H]2OCCN(c3ncccn3)[C@@H]2C1.O=C(O)C(F)(F)F | -16.98
Cc1nc(-c2ccccc2)cc2nn(CC(N)=O)c(=O)n12 | 80.99
Cc1ccc(CNCC(C)Oc2ccccn2)cc1.Cl (stereo unspecified) | -12.77
Cc1ccc(C(=O)N2CCC3(CCN(C(=O)c4cccnc4)C3)CC2)o1.O=C(O)C(F)(F)F | 1.785
CCCn1cc(NC(=O)c2cccc(CN3CC=CC3)c2)nn1 | -7.923
Cc1noc(C)c1CN1CCc2c(CNc3nccs3)n[nH]c2C1.O=C(O)C(F)(F)F | 8.041
COc1cccc(CC2CCCN2Cc2nccn2C)c1 (stereo unspecified) | 0.2214
Cc1cc(NCc2cccnc2)n2nc(C)cc2n1 | 1.456
Cc1ccccc1N1CCN(c2cc(N(C)C)ncn2)C(C)C1 (stereo unspecified) | 21.52

SMILES | Percent Effect [%]
COCC(=O)Nc1nccn1Cc1ccc(Br)cc1 | 82.4
Cc1nc(C2CCNC2)nc2c1CCC(=O)N2CC(C)C.Cl (stereo unspecified) | -0.8245
Cc1ccc(CN2C[C@@H]3COC[C@H](NS(C)(=O)=O)[C@@H]3C2)s1.O=C(O)C(F)(F)F | -17.68
CCc1cc(N(C)Cc2ccno2)n2nc(C)c(C)c2n1 | 27.53
CN(C)[C@@H]1CCN(C(=O)c2ccccn2)[C@H]1Cc1ccncc1 | 0.1149
Cc1cc(NCCCNS(C)(=O)=O)nc2ccccc12 | -11.41
Cc1[nH]c2ccccc2c1-c1ccnc(N[C@@H](C)CO)n1 | -31.62
Cc1cc(NC(=O)C(C)Nc2cccc(COCc3ccco3)c2)on1 (stereo unspecified) | 4.042
COc1ccc(OC)c(NC(=O)N2CCCC2c2ccco2)c1 (stereo unspecified) | 25.75
Fc1ccc(CN2CCC3(CC2)CCN(c2ncccn2)CC3)cc1.O=C(O)C(F)(F)F.O=C(O)C(F)(F)F | -1.526
COc1ccc2c(c1)CN(Cc1ccco1)C(=O)CCN2 | 54.29
O=C(NCc1ccco1)[C@H]1CC[C@@H]2[C@@H](CCN2C2CCC2)O1.O=C(O)C(F)(F)F | -4.585
Cc1cccc(N2CCOCC3(C2)CN(c2ccoc2)C(=O)CO3)n1.O=C(O)C(F)(F)F (stereo unspecified) | 36.14
CC(C)c1noc(CS(=O)(=O)CC(=O)NCCOc2ccccc2)n1 | 41.58
Cc1ccc(OCc2nc(CNCCn3cccn3)cs2)cc1 | 94.11
Cc1nn(C)c2nc(-c3ccccn3)nc(NC[C@@H]3CCCO3)c12 | 93.55
CCC(C)NC(=O)Cn1c(Nc2cc(C)cc(C)c2)nc(C)cc1=O (stereo unspecified) | 104.5
COCC1c2nnn(CC3CC3)c2CCN1C(=O)c1cc(C)on1 (stereo unspecified) | 9.302
O=C(O)C(F)(F)F.O=C(O)C(F)(F)F.O=C1[C@@H]2CCN(Cc3ccoc3)C[C@@H]2OCCN1Cc1cccnc1 | -189.5
Cc1cccc2nc(CN3CCCC3Cn3cncn3)cn12 (stereo unspecified) | -15.33
CCc1noc(CN2C[C@H]3CC[C@@H]2CN(C2Cc4ccccc4C2)C3)n1 | 18.74
c1csc(-c2noc(CNCCn3cccn3)n2)c1 | -3.991
